The campaign covered roughly 1,200 compounds. Fewer than 10 were called active. The list is a sample of the results. Values without a mark were called inactive. Calls come from the whole dose curve; as a rule, active = well fitted curve in the direction sought with a large enough effect; inconclusive = small, poorly fitted or top-dose-only effect, or another doubt; inactive = no such curve, though single readings can be large or run the other way.
assay: Confirmatory qHTS assay for inhibitors of Activation Induced Cytidine Deaminase (AID): UDG signals; conditions: UDG coupled enzyme activity counter-screen; series mostly up to 115 µM; activity change, negative = inhibition: at the top concentration; note: 0% is about no effect
Description: Assay Provider (PI) Patricia Gearhart Ph.D.
National Institute on Aging
National Institute of Health (NIH), Bethesda, MD
Assay Provider (PI) Rahul Kohli Ph.D.
Perelman School of Medicine
University of Pennsylvania, Philadelphia, PA
Activation-Induced Deaminase (AID) is a cytosine deaminase which converts cytosine into uracil within stretches of ssDNA. The presence of uracil in DNA initiates a cascade of mutagenic DNA repair to introduce point mutations and DNA double strand breaks. Specific targeting of AID to the immunoglobulin heavy chain loci (Igh) promotes mutagenesis in the antibody variable region for somatic hypermutation (SHM) or switch regions leading to class switch recombination (CSR). However, AID also plays a role in accumulating unnecessary mutations across the genome. Mis-targeting of AID results in the initiation of tumor development and leads to greater drug resistance among cancer cells when continually expressed. To identify an AID inhibitor, a small molecule library will be screened in collaboration with NCATS core facility at NIH. To confirm biological function, inhibitors will be examined in an in vitro murine B-cell activation assay and subsequent secondary validation screens. Top molecules will be further screened to identify inhibitory efficacy against a wild type primary splenocytes assay. Using these approaches, we hope to identify a small molecule with great efficacy and low toxicity for use as a molecular probe to further characterize AID's intricacies, or even as a therapeutic.
A FRET based analysis of cytosine deamination, was developed to identify potential inhibitors of AID catalytic activity. This screen has two signal output, Read 1 evaluates the AID inhibition response. The second readout (Read 2) evaluates UDG response and is uses as a counterscreen to exclude false positive inhibitors. Inhibition in AID and inactivity in the UDG signal is the desired outcome for this assay.
SEQUENCE No. (e.g., 1, 2, 3, etc.); […] (e.g., Cells, Incubation, Reagent, etc.); VALUE; DESCRIPTION
1a; Reagent; 3 uL; [4/3x] 1 uM AID/2.67 U/mL UDG
1b; Reagent; 3 uL; 2 U/mL UDG
1c; Reagent; 3 uL; 1 uM AID
2a; Compound; 46 nL; Follow-up plates (0.64 uM - 10 mM)
2b; Control; 46 nL; ATA ([…] - 10 mM)
3; Time; 10 min; incubation at room temperature
5; Time; 4 hr; incubation at room temperature
6; Reagent; 4 uL; [2x] 250 mM NaOH
7; Time; 15 sec; centrifuge at 1000 rpm
8; Time; 30 min; incubation at room temperature
9a; Detection; fluorescence (Read 1: AID); EnVision (PerkinElmer) plate reader, 540 excitation and 590 emission filters
9b; Detection; fluorescence (Read 2: UDG); EnVision (PerkinElmer) plate reader, 560 excitation and 665 emission filters
NOTES (numbers refer to sequence above)
1a; Reagents were dispensed in a medium-binding black solid-bottom Greiner plates (789176F) using a BioRptr liquid dispenser. Dispense 3 uL of [4/3x] 1 uM AID (provided by Kohli lab) and [4/3x] 2 U/mL UDG (NEB M0280L) into columns 1, 2, 5 to 48.
1b; Dispense 3 uL of [4/3x] 2 U/mL UDG into column 3.
1c; Dispense 3 uL of [4/3x] 1 uM AID into column 4.
2a; Compound (7-points [uM]: 0.64; 3.2; 16; 80; 400; 2,000; 10,000; […]) double pin-transferred (Dip Factor = 2) using the Kalypsys (Wako USA) pintool equipped with a 1536 pinhead for a final concentration range of 7.32 nM - 114 uM.
2b; 10 mM Aurintricarboxylic Acid (Sigma A1895) (ATA, 8-point, n = 2, 1:2.5 dilution in column 2) double pin-transferred (Dip Factor = 2) using the Kalypsys (Wako USA) pintool equipped with a 1536 pinhead for a [final] range of 186 nM - 114 uM.
3; Room temperature incubation.
4; Dispense 1 uL of substrate mixture from the Kohli lab [4x] […] DJC20 and [4x] 250 nM DJC23 into columns 1 to 48 .
5; Room temperature incubation.
6; Dispense 4 uL of substrate mixture [2x] 250 mM NaOH into columns 1 to 48.
7; Centrifugation step to remove bubbles.
8; Room temperature incubation
9a; Fluorescence signal (column label AID) was read using the EnVision plate reader. […]

| Compound | activity change, negative = inhibition [%] |
| --- | --- |
| CCCCn1c(-c2ccc(C)cc2)c(C)n2c3c(=O)n(C)c(=O)n(C)c3nc12 | -8.55 |
| COc1ccccc1CC(=O)Nc1ccc2nc(Nc3cccc(C(F)(F)F)c3)cc(C)c2c1 | -7.35 |
| CC1CCCCN1CCNC(=O)c1ccc(Cn2c(SCc3ccccc3)nc3cccnc32)cc1 (stereo unspecified) | -1.41 |
| CC(C)CCN(Cc1ccco1)C(=O)c1cc2c(s1)-c1ccccc1OC2 | -3.35 |
| CCC(C)c1ccc(OCC(=O)Nc2cccc(-c3nc4ncccc4o3)c2)cc1 (stereo unspecified) | -3.86 |
| CCc1ccc(NC(=O)c2cc(C(C)=O)n3ccccc23)cc1 | -4.94 |
| CCc1ccc2oc(C(=O)NCC(c3ccc(Cl)cc3)N3CCOCC3)c(C)c2c1 (stereo unspecified) | -10.8 |
| COc1ccc(N(C)C(=O)c2cc3c(s2)-c2ccccc2OC3)cc1 | -11.3 |
| COc1ccc(C2CC(=O)N3CN(C4CCCCC4)CSC3=C2C#N)c(OC)c1 (stereo unspecified) | -11.5 |
| CCn1cc2nc(SCc3cccc(C(F)(F)F)c3)n(Cc3ccc(C)cc3)c(=O)c2n1 | -5.91 |
| Cc1ccc(-n2ncc(C(=O)N3CCN(Cc4ccccc4)CC3)c2C2CCN(C(=O)OC(C)(C)C)CC2)c(C)c1 | -9.77 |
| CCn1cc(S(=O)(=O)c2ccc(Cl)cc2)c(=O)c2cc(F)c(N3CCOCC3)cc21 | 8.08 |
| Cc1ccc(-n2c(=O)c3oc4ccccc4c3n(Cc3cccc(F)c3)c2=O)cc1C | 1.83 |
| O=C(c1cccn1-c1nnc(N2CCCCC2)s1)N1CCN(c2ccc(Cl)cc2)CC1 | -13.6 |
| Cc1ccc(Cl)cc1N1CCN(C(=O)c2ccc3c(c2)N(Cc2ccccc2)CCS3)CC1 | 10.8 |
| COc1ccc(-c2coc3c2c(C)cc2oc(=O)c(CC(=O)O)c(C)c23)cc1 | -15.3 |
| CCCc1cc(=O)n2[nH]c(NC(=O)c3ccc(C(C)(C)C)cc3)nc2n1 | 14.5 |
| Cc1ccccc1C(=O)Nc1ccc(C(=O)OCc2cc(=O)n3c4c(sc3n2)CCCC4)cc1 | -1.88 |
| Cc1ccc2c(C)c(C(=O)NCC(c3ccc(Cl)cc3)N3CCOCC3)oc2c1 (stereo unspecified) | -1.8 |
| CCOC(=O)c1c(C)oc2nc(C)nc(N3CCN(c4ccccc4F)CC3)c12 | -3.63 |
| CCN(CC)C(=O)c1ccc2c(c1)N(Cc1c(F)cccc1Cl)C(=O)c1ccccc1S2 | 0.172 |
| COc1ccc(-c2nn3c(-c4ccccc4C)nnc3c3ccccc23)cc1 | -9.22 |
| COc1ccc(CCNC(=O)CSc2cn(CCNC(=O)c3cccc(C(F)(F)F)c3)c3ccccc23)cc1OC | -4.31 |
| CCOCCCn1c(=N)c(C(=O)NC(C)c2ccccc2)cc2c(=O)n3cccc(C)c3nc21 (stereo unspecified) | -12.7 |
| COc1ccc(CNc2oc(-c3ccc(COc4ccccc4C)o3)nc2C#N)cc1 | -3.1 |
| Cc1ccc(Cl)cc1N(C)C(=O)c1sc2nc3n(c(=O)c2c1C)CCCC3 | -5.4 |
